Measurements reported in PubChem BioAssay (NCI).
The panel holds about 83,000 compounds, 20% with a hit somewhere; the sample as a whole holds those more often.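 Treatment: one concentration, 48 hours, 96-well format. Scoring: percent growth, with anything below 10 considered active.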 Unmarked numbers belong to inactive results. Activity calls are given as the source filed them.

Tested on: DU-145 prostate
Assay: NCI-60 one-dose screen, 48 h (100 = growth as untreated, 0 = no growth, -100 = all killed)
Conditions: 10 µM

Structure (SMILES) | growth
O=C1Nc2ccc(F)cc2/C1=C/c1cccc(OCc2ccccn2)c1 | 42.5%
CC1=N/C(=C\c2ccc(N(C)C)cc2)C(=O)N1CCc1ccc(S(N)(=O)=O)cc1 | 112%
O=C(Nc1ccc(I)cc1F)c1cc(-c2ccc(F)cc2F)ccc1O | 21.5%
C/C(=N\NC(N)=S)c1ccc(Nc2nc(SC(C)C)nc(-c3ccccc3)c2C#N)cc1 | 70.5%
COc1ccc2c(c1)N=C(C(=O)O)/C2=C/c1sc(Nc2ccc(O)cc2)nc1O | 94.1%
COc1cc(-c2nc3cc(Cl)c(Cl)cc3[nH]2)ccc1OCc1nnc(-c2ccc(Br)cc2)o1 | 47.2%
Cc1ccc(NC(=O)c2ccc(-n3c(=O)[nH]c4ccccc4c3=O)cc2)cc1 | 102%
CC(=C(c1ccc(OCCN2CCCCC2)cc1)c1ccc(OCCN2CCCCC2)cc1)c1ccccc1 | 62.5%
CCCCCc1ccc(S(=O)(=O)N(C(C)=O)c2cc(-c3csc(N(C)C(C)=O)n3)ccc2N2CCN(C)CC2)cc1 | 46.4%
COc1cc2c3c(n(CCCNC(C)C)c(=O)c2cc1OC)-c1nc2c(cc1C3=O)OCO2 | 8.46% (active)

Tested on: K-562 leukemia
Assay: as above
Conditions: 10 µM

Structure (SMILES) | growth
O=C(NO)c1ccc(Cn2ccc3c(Nc4ccccc4)ncnc32)cc1 | 12.1%
N#Cc1ccc(-c2nn(-c3ccc(C(=O)O)cc3)cc2CNc2cccc(Br)c2)cc1 | 46.3%
O=C(c1ccc(Cl)cc1)C1[C@H](c2ccccc2Br)[C@@H](c2ccccc2)NC12C(=O)Nc1ccccc12 (some centres undefined) | 3.71% (active)
Cc1ccc(/C=C/C(=O)c2ccc(S(=O)(=O)NCCNc3nc(Nc4ccc(F)cc4)nc(N(C)C)n3)cc2)cc1 | 12.2%
COc1ccc(C(=O)Nc2sc3c(c2C#N)CCC(=O)C3)cc1C(F)(F)F | 3.54% (active)
COc1ccc2nc(Cl)c(-c3cc(-c4ccccc4)nc(=S)[nH]3)cc2c1 | 24.8%
Cc1ccc(-c2cc(C(=O)N=Nc3c(O)[nH]c4ccccc34)c3ccccc3n2)cc1 | 13.8%
CC(C)C1=C[C@@]23CC[C@@H]4[C@](C)(CCC[C@]4(C)C(=O)NCc4ccccc4)[C@H]2C[C@@H]1[C@H]1C(=O)CCC(=O)[C@H]13 | 55.7%
COc1ccc(C(=O)NC(=S)N2CCN(c3ncnc4c3cnn4-c3ccccc3)CC2)cc1 | 62.7%
Cc1cccc2cc(-c3cc(-c4ccccc4)nc(=S)[nH]3)c(Cl)nc12 | 38%
Cc1ccc(CNC(=O)Cc2ccc3c(c2)CN(C2CCC(=O)NC2=O)C3=O)cc1 (centres undefined) | 14.5%
CONC[C@]1(C)C=C2C(=O)[C@](C)(O)C3(CC3)C(C)=C2[C@H]1O | 2.9% (active)
NS(=O)(=O)c1ccc(N=Nc2c(O)n(CC(=O)Nc3ccccc3Br)c3ccccc23)cc1 | 27.2%
CC(=O)Nc1ccc(-c2cn(-c3cccc(C(=O)Nc4ccc(Cl)c(C(F)(F)F)c4)c3)nn2)cn1 | 4.92% (active)
O=C(Cn1nc(-c2ccccc2)ccc1=O)NN1C(=O)c2ccccc2C1=O | 99.8%
CCN1CCN(Cc2ccc(C(=O)Nc3cccc(-c4cn(-c5ccc6oc(=O)ccc6c5)nn4)c3)cc2C(F)(F)F)CC1 | -61.7% (active)
CCOP(=O)(OCC)O[C@H]1CCC(=O)[C@@H]2[C@H]1[C@H]1C[C@@H]3[C@@]4(C)CCCC(C)(C(=O)OC)[C@@H]4CC[C@@]23C=C1C(C)C (some centres undefined) | 30.1%
O=C1Nc2ccc(F)cc2/C1=C/c1cccc(OCc2ccccn2)c1 | 4.79% (active)
CC1=N/C(=C\c2ccc(N(C)C)cc2)C(=O)N1CCc1ccc(S(N)(=O)=O)cc1 | 90.6%
O=C(Nc1ccc(I)cc1F)c1cc(-c2ccc(F)cc2F)ccc1O | 7.69% (active)
C/C(=N\NC(N)=S)c1ccc(Nc2nc(SC(C)C)nc(-c3ccccc3)c2C#N)cc1 | 87.2%
COc1ccc2c(c1)N=C(C(=O)O)/C2=C/c1sc(Nc2ccc(O)cc2)nc1O | 29.1%
COc1cc(-c2nc3cc(Cl)c(Cl)cc3[nH]2)ccc1OCc1nnc(-c2ccc(Br)cc2)o1 | 6.47% (active)
COc1cc2c3c(n(CCCNC(C)C)c(=O)c2cc1OC)-c1nc2c(cc1C3=O)OCO2 | 2.95% (active)
